Each structure is given as a SMILES string. ± gives the standard deviation of the averaged measurements.

The first experiment deals with SW480. The experiment is described as follows: cell viability (CellTiter-Glo) relative to plate median (fraction of plate median); higher = more viable cells. Particulars: 5 µM; treatment time 24 h; reporter: 7TFP. Summed up:
(§1)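 Normalisation used webcellHTS2 in additive mode without log transformation, scaling each well's luminescence to the plate median. The luminescence was firefly luciferase or CellTiterGlo, read on a Tecan F500 from parallel plates of colorectal cancer cells stably transduced with lentiviral TCF/Wnt firefly luciferase reporters. Those cells had been given library compounds at a final 5 µM for 24 h, and two independent replicates were averaged.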
In general terms: In ATP-based viability assays light output follows the ATP content of the culture.
With `CC(=O)N[C@@H](CC(=O)N[C@@H](CCC(=O)O)C(=O)O)C(=O)O`, the cell viability is 0.925 ± 0.011.
The same measure, in the same setting: with `COc1c(N2CCNC(C)C2)c(F)cc2c(=O)c(C(=O)O)cn(C3CC3)c12` (stereo not drawn) the figure was 0.966 ± 0.048; with `CCCCCCCCCCCC[C@H](O)[C@@H]1CC[C@@H]([C@@H](O)CCCCCCCC(=O)CC[C@@H](O)CC2=C[C@H](C)OC2=O)O1` [annocherin], 0.921 ± 0.093.
Turning to `COc1ccc(C(=O)c2ccc(O)cc2)c(O)c1O`, the cell viability was 1.04 ± 0.078.
Compound `O=C(O)c1cc2cc(F)ccc2[nH]1` yielded a cell viability of 1.07 ± 0.085.
The compound `O=C(CCc1ccc(O)cc1)c1c(O)cc(O)cc1O[C@@H]1OC(CO)[C@@H](O)[C@@H](O)C1O` (stereo partly drawn) gave a cell viability of 1.03 ± 0.021.
As to `CC(=O)/C(=C\c1ccccc1)CC(=O)O`, the cell viability worked out at 1 ± 0.05.
With `CCN(CC)CCCC(C)Nc1ccnc2cc(Cl)ccc12` (stereo not drawn), the cell viability turned out to be 1.05 ± 0.028.
Take `CCCc1cc(=O)[nH]c(=S)[nH]1`: the cell viability stood at 0.998 ± 0.031.
For the compound `CC(C(=O)O)c1ccc(N2Cc3ccccc3C2=O)cc1` (stereo not drawn), the cell viability was 0.992 ± 0.054.
On the same count and under the same terms, the result for `CN(C)C(=O)C(CCN1CCC(O)(c2ccc(Cl)cc2)CC1)(c1ccccc1)c1ccccc1` reads 0.983 ± 0.019; that for `C[C@H](CCC(=O)O)[C@H]1CC[C@H]2[C@@H]3CC[C@@H]4C[C@H](O)CC[C@]4(C)[C@H]3C[C@H](O)[C@]12C`, 1 ± 0.024; that for `CC(=O)O[C@@H]1C[C@@]2(C)C(CC[C@@H]2C(C)=O)C2CCC3=CC(=O)CC[C@]3(C)C21` (stereo partly drawn), 0.976 ± 0.024.
`COc1cccc(/C=C/C(=O)O)c1C(C)C` came in with a cell viability of 1 ± 0.041.
In the case of `Nc1ncn([C@@H]2O[C@H](CO)[C@@H](O)[C@H]2O)c(=O)n1`, the cell viability was 1.07 ± 0.092.
`CCCCCCCC/C=C/CCCCCCCCOP(=O)([O-])OCC[N+](C)(C)C`: the cell viability was determined as 1.02 ± 0.03.
Compound `CCC(=O)OCC(=O)[C@@]1(OC(=O)CC)[C@H](C)CC2C3C([C@@H](O)C[C@@]21C)[C@@]1(C)C=CC(=O)C=C1C[C@H]3Cl` (stereo partly drawn) returned a cell viability of 0.975 ± 0.0057.
Consider `COc1cccc2c1CCC1=CC(=O)CC[C@@]12C`, for which the cell viability amounted to 1.03 ± 0.021.
On to `CCn1nc(C(=O)O)c(=O)c2cc3c(cc21)OCO3`, for which the cell viability was 0.988 ± 0.088.
Same read-out and setting: with `O=C(O)c1cn(-c2ccc(F)cc2)c2cc(N3CCNCC3)c(F)cc2c1=O` the figure was 0.998 ± 0.046; with `O=C(O)C(S)C(S)C(=O)O` (stereo not drawn), 1.01 ± 0.096; with `CCOc1ccc(NC(C)=O)cc1`, 1 ± 0.021.
In turn, `O=C(Oc1cccc2cccnc12)c1ccccc1` showed a cell viability of 1.03 ± 0.035.
As to `CC(C)=CCc1c(O)cc(C)oc1=O`, the cell viability is 1.055 ± 0.0071.
Take `O=C(O)COCCN1CCN(C(c2ccccc2)c2ccc(Cl)cc2)CC1` (stereo not drawn): the cell viability was determined as 0.955 ± 0.024.
The same measure, in the same setting: the result for `O=C1C=C2CC3(O)COc4cc(O)ccc4C3=C2C=C1O` (stereo not drawn) reads 0.98 ± 0.016.
The compound `CC(C(=O)O)c1cccc(C(=O)c2ccccc2)c1` (stereo not drawn) showed a cell viability of 1.04 ± 0.028.
The same measure, in the same setting: the result for `CC(C)c1c(O)c(-c2cc3c(c(C(C)C)c2O)CCC2C(C)(C)CCC[C@]32C)cc2c1CCC1C(C)(C)CCC[C@]21C` (stereo partly drawn) reads 1.02 ± 0.035.
Take `O=C1CN2Cc3c(ccc(Cl)c3Cl)N=C2N1`: the cell viability was 1 ± 0.011.
`CC#C[C@]1(O)CC[C@H]2[C@@H]3CCC4=CC(=O)CCC4=C3[C@@H](c3ccc(N(C)C)cc3)C[C@@]21C`: the cell viability was determined as 0.931 ± 0.042.
On to `CCCc1nc2c(C)cc(-c3nc4ccccc4n3C)cc2n1Cc1ccc(-c2ccccc2C(=O)O)cc1`, for which the cell viability was 1.01 ± 0.021.
The compound `COC(=O)C[C@H]1C(C)(C)[C@@H](OC(C)=O)[C@@H]2CC3=C4CC(=O)O[C@@H](c5ccoc5)[C@]4(C)CC[C@@H]3[C@@]1(C)C2=O` displayed a cell viability of 0.963 ± 0.018.
`CC(C)NCC(O)COc1cccc2ccccc12` (stereo not drawn): the cell viability worked out at 1.03 ± 0.044.
Still for that read-out and setting: the result for `COc1cc2c(cc1-c1coc3c4c(c(OC)cc3c1=O)OC(C)(C)C=C4)OCO2` reads 0.986 ± 0.018; that for `CC(C)=CCc1c(O)cc2oc(C)cc(=O)c2c1O`, 1 ± 0.024; that for `CC(C)NC[C@@H](O)COc1cccc2ccccc12`, 1.11 ± 0.11.
Regarding `CCOC(=O)[N-]c1c[n+](N2CCOCC2)no1`, the cell viability is 1.02 ± 0.035.
With `COc1ccc2c(c1)O[C@@H]1COc3cc(OC)c(OC)cc3[C@@H]1C2=O`, the cell viability came to 0.908 ± 0.037.
Turning to `C[C@H](N)CO`, the cell viability worked out at 0.93 ± 0.035.

For the next experiment, the system named is DLD1. The experiment is described as follows: TCF/Wnt firefly luciferase reporter signal relative to plate median (fraction of plate median); higher = higher Wnt reporter signal. Particulars: 5 µM; treatment time 24 h; reporter: 7TFP. Summed up:
as §1
Consider `CC(=O)N[C@@H](CC(=O)N[C@@H](CCC(=O)O)C(=O)O)C(=O)O`, for which the “TCF/Wnt firefly luciferase reporter signal” value was determined as 0.958 ± 0.088.
Consider `COc1c(N2CCNC(C)C2)c(F)cc2c(=O)c(C(=O)O)cn(C3CC3)c12` (stereo not drawn), for which the “TCF/Wnt firefly luciferase reporter signal” value came out at 0.933 ± 0.081.
Regarding `CCCCCCCCCCCC[C@H](O)[C@@H]1CC[C@@H]([C@@H](O)CCCCCCCC(=O)CC[C@@H](O)CC2=C[C@H](C)OC2=O)O1` [annocherin], the “TCF/Wnt firefly luciferase reporter signal” value was 0.843 ± 0.12.
Take `COc1ccc(C(=O)c2ccc(O)cc2)c(O)c1O`: the “TCF/Wnt firefly luciferase reporter signal” value is 1.03 ± 0.028.
Take `O=C(O)c1cc2cc(F)ccc2[nH]1`: the “TCF/Wnt firefly luciferase reporter signal” value is 0.963 ± 0.0057.
With `O=C(CCc1ccc(O)cc1)c1c(O)cc(O)cc1O[C@@H]1OC(CO)[C@@H](O)[C@@H](O)C1O` (stereo partly drawn), the “TCF/Wnt firefly luciferase reporter signal” value turned out to be 0.909 ± 0.033.
On to `CC(=O)/C(=C\c1ccccc1)CC(=O)O`, for which the “TCF/Wnt firefly luciferase reporter signal” value turned out to be 0.894 ± 0.0085.
On the same count and under the same terms, with `CCN(CC)CCCC(C)Nc1ccnc2cc(Cl)ccc12` (stereo not drawn) the figure was 0.974 ± 0.024.
Take `CCCc1cc(=O)[nH]c(=S)[nH]1`: the “TCF/Wnt firefly luciferase reporter signal” value was found to be 0.98 ± 0.057.
In the case of `CC(C(=O)O)c1ccc(N2Cc3ccccc3C2=O)cc1` (stereo not drawn), the “TCF/Wnt firefly luciferase reporter signal” value came to 0.99 ± 0.14.
Same read-out and setting: with `CN(C)C(=O)C(CCN1CCC(O)(c2ccc(Cl)cc2)CC1)(c1ccccc1)c1ccccc1` the figure was 0.982 ± 0.28; with `C[C@H](CCC(=O)O)[C@H]1CC[C@H]2[C@@H]3CC[C@@H]4C[C@H](O)CC[C@]4(C)[C@H]3C[C@H](O)[C@]12C`, 1.03 ± 0.13; with `CC(=O)O[C@@H]1C[C@@]2(C)C(CC[C@@H]2C(C)=O)C2CCC3=CC(=O)CC[C@]3(C)C21` (stereo partly drawn), 1.02 ± 0.031.
On to `COc1cccc(/C=C/C(=O)O)c1C(C)C`, for which the “TCF/Wnt firefly luciferase reporter signal” value worked out at 1.12 ± 0.26.
As for `Nc1ncn([C@@H]2O[C@H](CO)[C@@H](O)[C@H]2O)c(=O)n1`, the “TCF/Wnt firefly luciferase reporter signal” value was found to be 1.01 ± 0.13.
As to `CCCCCCCC/C=C/CCCCCCCCOP(=O)([O-])OCC[N+](C)(C)C`, the “TCF/Wnt firefly luciferase reporter signal” value amounted to 0.986 ± 0.034.
With `CCC(=O)OCC(=O)[C@@]1(OC(=O)CC)[C@H](C)CC2C3C([C@@H](O)C[C@@]21C)[C@@]1(C)C=CC(=O)C=C1C[C@H]3Cl` (stereo partly drawn), the “TCF/Wnt firefly luciferase reporter signal” value is 0.9755 ± 0.0078.
`COc1cccc2c1CCC1=CC(=O)CC[C@@]12C`: the “TCF/Wnt firefly luciferase reporter signal” value was 0.944 ± 0.073.
With `CCn1nc(C(=O)O)c(=O)c2cc3c(cc21)OCO3`, the “TCF/Wnt firefly luciferase reporter signal” value turned out to be 1 ± 0.11.
`O=C(O)c1cn(-c2ccc(F)cc2)c2cc(N3CCNCC3)c(F)cc2c1=O`: the “TCF/Wnt firefly luciferase reporter signal” value came out at 1.08 ± 0.11.
Same read-out and setting: with `O=C(O)C(S)C(S)C(=O)O` (stereo not drawn) the figure was 0.904 ± 0.1; with `CCOc1ccc(NC(C)=O)cc1`, 1.01 ± 0.08; with `O=C(Oc1cccc2cccnc12)c1ccccc1`, 0.856 ± 0.071.
`CC(C)=CCc1c(O)cc(C)oc1=O`: the “TCF/Wnt firefly luciferase reporter signal” value stood at 1.06 ± 0.1.
Regarding `O=C(O)COCCN1CCN(C(c2ccccc2)c2ccc(Cl)cc2)CC1` (stereo not drawn), the “TCF/Wnt firefly luciferase reporter signal” value amounted to 1.04 ± 0.035.
Regarding `O=C1C=C2CC3(O)COc4cc(O)ccc4C3=C2C=C1O` (stereo not drawn), the “TCF/Wnt firefly luciferase reporter signal” value stood at 1.015 ± 0.0071.
In the case of `CC(C(=O)O)c1cccc(C(=O)c2ccccc2)c1` (stereo not drawn), the “TCF/Wnt firefly luciferase reporter signal” value is 0.9355 ± 0.0064.
With `CC(C)c1c(O)c(-c2cc3c(c(C(C)C)c2O)CCC2C(C)(C)CCC[C@]32C)cc2c1CCC1C(C)(C)CCC[C@]21C` (stereo partly drawn), the “TCF/Wnt firefly luciferase reporter signal” value was 1.26 ± 0.26.
For `O=C1CN2Cc3c(ccc(Cl)c3Cl)N=C2N1`, the “TCF/Wnt firefly luciferase reporter signal” value turned out to be 1.19 ± 0.092.
As for `CC#C[C@]1(O)CC[C@H]2[C@@H]3CCC4=CC(=O)CCC4=C3[C@@H](c3ccc(N(C)C)cc3)C[C@@]21C`, the “TCF/Wnt firefly luciferase reporter signal” value is 0.891 ± 0.05.
As to `CCCc1nc2c(C)cc(-c3nc4ccccc4n3C)cc2n1Cc1ccc(-c2ccccc2C(=O)O)cc1`, the “TCF/Wnt firefly luciferase reporter signal” value came out at 0.98 ± 0.028.
On to `COC(=O)C[C@H]1C(C)(C)[C@@H](OC(C)=O)[C@@H]2CC3=C4CC(=O)O[C@@H](c5ccoc5)[C@]4(C)CC[C@@H]3[C@@]1(C)C2=O`, for which the “TCF/Wnt firefly luciferase reporter signal” value was found to be 0.993 ± 0.067.
Same read-out and setting: the result for `CC(C)NCC(O)COc1cccc2ccccc12` (stereo not drawn) reads 1.01 ± 0.044.
For `COc1cc2c(cc1-c1coc3c4c(c(OC)cc3c1=O)OC(C)(C)C=C4)OCO2`, the “TCF/Wnt firefly luciferase reporter signal” value was 0.892 ± 0.014.
With `CC(C)=CCc1c(O)cc2oc(C)cc(=O)c2c1O`, the “TCF/Wnt firefly luciferase reporter signal” value was found to be 0.869 ± 0.15.
`CC(C)NC[C@@H](O)COc1cccc2ccccc12`: the “TCF/Wnt firefly luciferase reporter signal” value is 1.01 ± 0.021.
With `CCOC(=O)[N-]c1c[n+](N2CCOCC2)no1`, the “TCF/Wnt firefly luciferase reporter signal” value stood at 0.984 ± 0.037.
Consider `COc1ccc2c(c1)O[C@@H]1COc3cc(OC)c(OC)cc3[C@@H]1C2=O`, for which the “TCF/Wnt firefly luciferase reporter signal” value was 0.979 ± 0.087.
The same measure, in the same setting: with `C[C@H](N)CO` the figure was 0.908 ± 0.058.
